Laboratory results reported in the supplement of paper PMC10849652.
Of roughly 7,900 targets only a part is listed; those with a hit were picked by preference. About 0.6% of all pairs of compound and target were hits. A number with no mark means an inactive call.

Key:
Experiment in all cases: log2 fold change, soluble protein after heating vs DMSO (PISA); higher = thermal stabilisation; K562 cells, 10 uM, 30 min; active = over 0.2 and 3.5 SD of the protein, either way, in both replicates (recomputed)
saracatinib = compound: CN1CCN(CCOc2cc(OC3CCOCC3)c3c(Nc4c(Cl)ccc5c4OCO5)ncnc3c2)CC1 [saracatinib]
Method in brief: (§1)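 Values are thermal stability changes relative to control samples and are taken from duplicates. They are stated as log2 fold changes. Before quantification by TMTpro 16plex LC-MS/MS with equalised channel sums, K562 cells at 2×10^6 cells/mL were treated with 10 μM compound for 30 min, heated in aliquots for 3 min across 48°C-58°C, pooled, extracted in PBS with 0.5% NP-40 at 4°C, and centrifuged at 21,000xg for 90 min to give the soluble supernatant.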

sotrastaurin = compound: CN1CCN(c2nc(C3=C(c4c[nH]c5ccccc45)C(=O)NC3=O)c3ccccc3n2)CC1 [sotrastaurin]
Method in brief: as §1

alvocidib = compound: CN1CC[C@H](c2c(O)cc(O)c3c(=O)cc(-c4ccccc4Cl)oc23)[C@H](O)C1 [alvocidib]
Method in brief: as §1

Tubastatin A = compound: CN1CCc2c(c3ccccc3n2Cc2ccc(C(=O)NO)cc2)C1 [Tubastatin A]
Method in brief: as §1

[1] = compound: CNC(=O)C1=CC=CC=C1NC2=NC(=NC=C2Cl)NC3=C(C=C(C=C3)N4CCOCC4)OC
Method in brief: as §1

defactinib = compound: CNC(=O)c1ccc(Nc2ncc(C(F)(F)F)c(NCc3nccnc3N(C)S(C)(=O)=O)n2)cc1 [defactinib]
Method in brief: as §1

rucaparib = compound: CNCc1ccc(-c2[nH]c3cc(F)cc4c3c2CCNC4=O)cc1 [rucaparib]
Method in brief: as §1

[2] = compound: CNc1nc(-c2ccc3c(N)n[nH]c3c2)cc(N2C[C@@H](C(=O)NC3CCCCC3)CC[C@H]2C)n1
Method in brief: as §1

encorafenib = compound: COC(=O)N[C@@H](C)CNc1nccc(-c2cn(C(C)C)nc2-c2cc(Cl)cc(NS(C)(=O)=O)c2F)n1 [encorafenib]
Method in brief: as §1

[3] = compound: COC(=O)[C@H](CCSC)NC(=O)C1=C(C=C(C=C1)NC[C@H](CS)N)C2=CC=CC=C2
Method in brief: as §1

Sequence of UniProt P50416 (P50416 whole entry, looked up): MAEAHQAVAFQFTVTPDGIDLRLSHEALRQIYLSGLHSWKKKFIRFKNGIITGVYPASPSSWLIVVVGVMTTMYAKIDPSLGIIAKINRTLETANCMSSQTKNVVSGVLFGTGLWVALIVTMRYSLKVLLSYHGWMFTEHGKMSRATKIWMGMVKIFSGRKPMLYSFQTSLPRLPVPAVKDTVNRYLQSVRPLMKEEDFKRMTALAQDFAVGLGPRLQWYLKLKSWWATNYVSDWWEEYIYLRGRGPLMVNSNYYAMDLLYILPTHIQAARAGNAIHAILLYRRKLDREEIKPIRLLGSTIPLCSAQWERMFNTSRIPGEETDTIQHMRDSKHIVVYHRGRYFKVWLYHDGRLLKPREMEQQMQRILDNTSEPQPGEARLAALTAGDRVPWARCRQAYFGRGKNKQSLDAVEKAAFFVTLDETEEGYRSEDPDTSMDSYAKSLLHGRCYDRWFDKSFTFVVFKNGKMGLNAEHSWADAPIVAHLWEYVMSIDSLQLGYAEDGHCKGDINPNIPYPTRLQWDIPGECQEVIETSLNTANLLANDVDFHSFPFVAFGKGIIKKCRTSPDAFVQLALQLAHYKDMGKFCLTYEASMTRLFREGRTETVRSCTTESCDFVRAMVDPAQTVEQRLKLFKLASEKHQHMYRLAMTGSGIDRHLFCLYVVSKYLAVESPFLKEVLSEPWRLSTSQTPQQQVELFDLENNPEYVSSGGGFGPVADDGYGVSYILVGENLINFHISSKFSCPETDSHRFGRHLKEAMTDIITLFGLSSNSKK
Sequence of UniProt Q7KZN9 (Q7KZN9 whole entry, looked up): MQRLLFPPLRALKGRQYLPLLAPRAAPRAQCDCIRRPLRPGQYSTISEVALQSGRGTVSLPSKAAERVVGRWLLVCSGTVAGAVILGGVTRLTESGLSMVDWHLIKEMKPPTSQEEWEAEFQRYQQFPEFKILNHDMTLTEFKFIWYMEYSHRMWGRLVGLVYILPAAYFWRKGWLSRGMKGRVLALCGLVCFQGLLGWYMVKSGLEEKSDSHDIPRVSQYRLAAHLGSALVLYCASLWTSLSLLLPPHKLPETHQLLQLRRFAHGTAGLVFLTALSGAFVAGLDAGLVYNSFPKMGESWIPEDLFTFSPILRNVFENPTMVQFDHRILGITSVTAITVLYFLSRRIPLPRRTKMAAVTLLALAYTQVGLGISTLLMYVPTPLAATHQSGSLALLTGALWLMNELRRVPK
Sequence of UniProt Q9Y5S2 (Q9Y5S2 whole entry, looked up): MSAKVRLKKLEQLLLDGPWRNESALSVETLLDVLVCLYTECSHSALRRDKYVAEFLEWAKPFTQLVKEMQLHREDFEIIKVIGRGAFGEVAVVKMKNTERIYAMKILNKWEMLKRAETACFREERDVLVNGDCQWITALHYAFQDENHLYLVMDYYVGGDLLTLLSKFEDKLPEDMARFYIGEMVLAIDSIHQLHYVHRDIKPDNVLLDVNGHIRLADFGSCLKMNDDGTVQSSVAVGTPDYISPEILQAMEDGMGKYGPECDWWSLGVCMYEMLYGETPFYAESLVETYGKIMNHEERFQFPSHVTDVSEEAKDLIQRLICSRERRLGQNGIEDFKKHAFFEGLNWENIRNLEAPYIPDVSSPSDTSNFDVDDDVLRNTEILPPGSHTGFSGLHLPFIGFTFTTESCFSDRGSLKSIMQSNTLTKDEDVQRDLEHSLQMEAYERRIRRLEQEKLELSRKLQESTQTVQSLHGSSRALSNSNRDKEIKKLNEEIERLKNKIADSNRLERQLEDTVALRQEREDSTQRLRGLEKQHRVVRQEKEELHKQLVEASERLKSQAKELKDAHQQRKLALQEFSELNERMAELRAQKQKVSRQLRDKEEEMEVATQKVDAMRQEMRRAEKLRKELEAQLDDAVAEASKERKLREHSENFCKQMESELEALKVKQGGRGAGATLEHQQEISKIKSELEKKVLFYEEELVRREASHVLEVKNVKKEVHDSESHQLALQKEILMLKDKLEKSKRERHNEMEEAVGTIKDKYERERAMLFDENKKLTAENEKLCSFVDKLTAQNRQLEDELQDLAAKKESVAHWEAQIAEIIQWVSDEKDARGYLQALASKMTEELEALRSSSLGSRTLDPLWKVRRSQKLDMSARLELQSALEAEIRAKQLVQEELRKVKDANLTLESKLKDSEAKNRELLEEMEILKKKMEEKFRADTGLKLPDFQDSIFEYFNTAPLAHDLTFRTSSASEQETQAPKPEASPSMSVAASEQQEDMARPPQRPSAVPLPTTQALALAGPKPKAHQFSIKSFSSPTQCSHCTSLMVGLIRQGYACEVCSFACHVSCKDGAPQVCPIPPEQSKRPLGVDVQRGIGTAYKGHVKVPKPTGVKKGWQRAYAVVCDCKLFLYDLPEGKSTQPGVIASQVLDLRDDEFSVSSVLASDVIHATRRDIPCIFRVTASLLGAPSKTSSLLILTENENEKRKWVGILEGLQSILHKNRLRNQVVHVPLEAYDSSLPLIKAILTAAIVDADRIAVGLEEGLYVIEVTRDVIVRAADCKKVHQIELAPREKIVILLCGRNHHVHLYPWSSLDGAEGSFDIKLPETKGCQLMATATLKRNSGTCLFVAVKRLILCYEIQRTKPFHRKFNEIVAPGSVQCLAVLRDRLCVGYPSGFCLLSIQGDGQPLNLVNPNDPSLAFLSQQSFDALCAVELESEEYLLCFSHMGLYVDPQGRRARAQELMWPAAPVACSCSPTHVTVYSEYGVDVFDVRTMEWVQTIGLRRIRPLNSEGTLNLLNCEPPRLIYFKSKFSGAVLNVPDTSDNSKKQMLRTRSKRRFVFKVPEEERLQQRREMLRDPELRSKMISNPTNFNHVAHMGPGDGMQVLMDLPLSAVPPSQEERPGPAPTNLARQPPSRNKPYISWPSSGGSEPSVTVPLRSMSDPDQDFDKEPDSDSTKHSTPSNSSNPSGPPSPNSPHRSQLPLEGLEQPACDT
Sequence of UniProt O75390 (O75390 whole entry, looked up): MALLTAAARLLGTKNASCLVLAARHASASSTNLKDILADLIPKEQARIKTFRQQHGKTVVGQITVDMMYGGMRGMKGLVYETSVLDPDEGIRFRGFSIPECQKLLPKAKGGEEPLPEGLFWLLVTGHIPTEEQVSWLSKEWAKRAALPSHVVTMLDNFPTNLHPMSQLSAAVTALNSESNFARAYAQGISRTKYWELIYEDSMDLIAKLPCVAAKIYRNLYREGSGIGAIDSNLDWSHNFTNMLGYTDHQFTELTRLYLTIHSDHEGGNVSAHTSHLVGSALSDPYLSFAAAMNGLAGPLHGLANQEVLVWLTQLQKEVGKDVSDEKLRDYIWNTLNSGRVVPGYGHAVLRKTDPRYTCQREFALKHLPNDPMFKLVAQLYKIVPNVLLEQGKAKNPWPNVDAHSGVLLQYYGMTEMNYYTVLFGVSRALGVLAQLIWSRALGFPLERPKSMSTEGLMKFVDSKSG
Sequence of UniProt Q9BSQ5 (Q9BSQ5 whole entry, looked up): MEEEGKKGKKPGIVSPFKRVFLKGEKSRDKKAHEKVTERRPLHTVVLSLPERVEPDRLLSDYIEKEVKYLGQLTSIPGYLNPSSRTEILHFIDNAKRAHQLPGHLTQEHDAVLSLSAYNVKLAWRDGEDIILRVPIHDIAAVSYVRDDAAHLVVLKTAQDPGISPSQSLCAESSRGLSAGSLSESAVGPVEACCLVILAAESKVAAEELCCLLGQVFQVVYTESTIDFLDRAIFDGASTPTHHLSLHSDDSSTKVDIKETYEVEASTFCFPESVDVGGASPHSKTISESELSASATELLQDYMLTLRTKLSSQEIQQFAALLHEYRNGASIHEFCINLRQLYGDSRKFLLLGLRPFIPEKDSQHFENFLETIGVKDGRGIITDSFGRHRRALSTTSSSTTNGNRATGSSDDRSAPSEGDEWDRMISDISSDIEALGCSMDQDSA
Sequence of UniProt Q9NRR8 (Q9NRR8 whole entry, looked up): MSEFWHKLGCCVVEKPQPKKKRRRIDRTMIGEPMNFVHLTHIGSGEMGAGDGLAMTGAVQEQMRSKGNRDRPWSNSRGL
Sequence of UniProt O14757 (O14757 whole entry, looked up): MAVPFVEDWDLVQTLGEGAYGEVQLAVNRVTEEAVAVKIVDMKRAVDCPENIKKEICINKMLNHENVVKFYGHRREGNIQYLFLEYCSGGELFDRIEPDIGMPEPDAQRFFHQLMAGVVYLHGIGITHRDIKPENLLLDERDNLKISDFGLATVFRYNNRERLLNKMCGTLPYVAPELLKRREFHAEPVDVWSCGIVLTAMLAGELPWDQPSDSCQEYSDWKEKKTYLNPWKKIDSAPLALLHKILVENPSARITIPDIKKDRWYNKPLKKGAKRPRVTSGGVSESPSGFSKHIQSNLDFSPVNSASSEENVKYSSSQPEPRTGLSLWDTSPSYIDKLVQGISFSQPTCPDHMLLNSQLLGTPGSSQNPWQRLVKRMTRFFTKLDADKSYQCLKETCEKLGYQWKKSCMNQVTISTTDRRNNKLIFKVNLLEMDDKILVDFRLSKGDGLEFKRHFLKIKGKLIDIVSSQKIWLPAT
Sequence of UniProt Q5T6V5 (Q5T6V5 whole entry, looked up): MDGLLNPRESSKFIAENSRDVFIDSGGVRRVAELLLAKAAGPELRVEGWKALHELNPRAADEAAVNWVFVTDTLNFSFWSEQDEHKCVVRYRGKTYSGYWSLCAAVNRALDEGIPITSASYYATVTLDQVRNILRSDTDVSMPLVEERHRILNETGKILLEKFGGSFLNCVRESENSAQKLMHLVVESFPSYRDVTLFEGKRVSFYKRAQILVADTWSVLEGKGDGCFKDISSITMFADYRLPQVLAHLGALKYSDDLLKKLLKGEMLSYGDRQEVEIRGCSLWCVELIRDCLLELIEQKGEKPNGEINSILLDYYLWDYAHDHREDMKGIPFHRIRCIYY
Sequence of UniProt Q99627 (Q99627 whole entry, looked up): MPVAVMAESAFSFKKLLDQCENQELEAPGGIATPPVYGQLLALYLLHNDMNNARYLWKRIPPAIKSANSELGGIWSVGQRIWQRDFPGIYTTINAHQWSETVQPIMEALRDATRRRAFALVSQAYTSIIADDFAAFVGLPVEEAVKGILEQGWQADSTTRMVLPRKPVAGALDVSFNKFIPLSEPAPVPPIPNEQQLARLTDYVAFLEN
Sequence of UniProt Q8NHZ8 (Q8NHZ8 whole entry, looked up): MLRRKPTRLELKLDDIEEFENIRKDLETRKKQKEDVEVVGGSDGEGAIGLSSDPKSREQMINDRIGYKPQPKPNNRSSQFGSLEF

Target | log2 fold change (saracatinib) | log2 fold change (sotrastaurin) | log2 fold change (alvocidib) | log2 fold change (Tubastatin A) | log2 fold change [1] | log2 fold change (defactinib) | log2 fold change (rucaparib) | log2 fold change [2] | log2 fold change (encorafenib) | log2 fold change [3]
CCDC9 (UniProt Q9Y3X0) | 0.023 | 0.077 | 0.192 | -0.046 | -0.038 | 0.148 | 0.116 | -0.031 | -0.021 | 0.004
CLN8 (UniProt Q9UBY8) | 0.073 | 0.107 | 0.061 | -0.225 | 0.022 | -0.062 | -0.061 | -0.292 | -0.117 | 0.05
CLTB (UniProt P09497) | 0.064 | 0.017 | 0.078 | -0.019 | -0.034 | 0.063 | -0.039 | -0.009 | -0.014 | 0.031
COPS8 (UniProt Q99627) | -0.013 | -0.052 | -0.071 | -0.025 | -0.039 | -0.03 | -0.015 | 0.018 | 0.011 | -0.021
CNOT4 isoform 6 (UniProt O95628) | 0 | 0.003 | -0.095 | -0.003 | -0.014 | -0.03 | -0.044 | -0.07 | -0.023 | -0.015
CCM2 isoform 2 (UniProt Q9BSQ5) | -0.01 | 0.056 | -0.022 | 0.073 | -0.061 | -0.107 | 0.03 | 0.087 | 0.118 | -0.033
CDC42SE1 (UniProt Q9NRR8) | 0.074 | -0.033 | -0.019 | -0.562 (active) | 0.228 | -0.041 | 0.087 | 0.01 | -0.032 | 0.077
CDK9 isoform 2 (UniProt P50750) | -0.028 | -0.018 | 0.405 (active) | 0.01 | -0.07 | 0.03 | 0.084 | 0.036 | 0.079 | -0.091
COX5A (UniProt P20674) | -0.063 | 0.025 | -0.063 | -0.015 | 0.043 | -0.016 | 0.011 | 0.007 | -0.036 | 0.11
CAMK2G isoform 6 (UniProt Q13555) | -0.005 | -0.088 | 0.123 | -0.012 | 0.25 | 0.14 | 0.061 | 0.129 | 0 | -0.074
CRK (UniProt P46108) | -0.768 (active) | 0 | -0.032 | 0.092 | -0.003 | -0.056 | -0.025 | -0.006 | 0.021 | -0.024
CKB (UniProt P12277) | -0.041 | 0.019 | -0.089 | -0.004 | -0.016 | -0.006 | -0.059 | 0.043 | 0.015 | -0.011
C9orf64 (UniProt Q5T6V5) | -0.053 | -0.124 | -0.177 | 0.036 | -0.04 | -0.067 | 0.377 (active) | -0.018 | 0.047 | 0.016
CERT isoform 3 (UniProt Q9Y5P4) | 0.033 | 0.014 | 0.002 | -0.105 | 0.131 | -0.097 | -0.009 | 0.116 | -0.015 | 0.047
CLASP2 isoform 3 (UniProt O75122) | -0.073 | -0.232 | -0.132 | 0.016 | -0.041 | -0.1 | 0.015 | 0.035 | 0.084 | -0.043
CELF2 isoform 3 (UniProt O95319) | -0.011 | 0.076 | 0.036 | -0.102 | -0.034 | 0.098 | 0.125 | -0.099 | -0.041 | -0.032
CDC26 (UniProt Q8NHZ8) | 0.032 | -0.022 | 0.026 | 0 | -0.032 | -0.11 | 0.112 | -0.013 | -0.051 | -0.234
CPT2 (UniProt P23786) | -0.089 | -0.136 | -0.062 | 0.032 | 0.147 | -0.164 | -0.096 | 0.363 | -0.074 | -0.057
CDC42BPB (UniProt Q9Y5S2) | -0.089 | -0.152 | 0.009 | 0.055 | 0.021 | -0.119 | 0.146 | -0.046 | -0.029 | -0.032
COX15 (UniProt Q7KZN9) | 0.071 | 0.004 | -0.015 | -0.009 | -0.008 | -0.003 | -0.236 (active) | -0.017 | 0.023 | 0.002
CALB1 (UniProt P05937) | 0.033 | 0.008 | 0.034 | -0.026 | 0.02 | 0.013 | -0.07 | -0.14 | 0.023 | 0.021
CHKA (UniProt P35790) | 0.028 | 0.107 | 0.064 | 0.148 | -0.033 | 0.006 | 0.046 | -0.027 | -0.107 | 0.056
CPT1A (UniProt P50416) | 0.021 | 0.075 | 0.578 (active) | 0.142 | 0.161 | -0.087 | 0.054 | 0.148 | 0.069 | -0.04
CBR1 (UniProt P16152) | 0.02 | -0.005 | -0.098 | -0.059 | 0.011 | -0.041 | -0.01 | -0.003 | -0.024 | 0.004
CDK12 (UniProt Q9NYV4) | -0.113 | -0.406 | 0.122 | 0.165 | -0.309 | -0.052 | 0.072 | 0.003 | 0.09 | 0.157
CS (UniProt O75390) | -0.001 | 0.02 | -0.074 | -0.015 | 0.011 | -0.069 | 0.022 | -0.055 | -0.042 | -0.002
C4orf33 (UniProt Q8N1A6) | -0.027 | -0.091 | -0.07 | -0.024 | 0.048 | -0.071 | 0.091 | 0.013 | -0.076 | 0.042
CDK13 (UniProt Q14004) | -0.133 | -0.121 | -0.061 | 0.042 | -0.071 | -0.01 | 0.06 | -0.129 | 0.104 | 0.036
CHEK1 (UniProt O14757) | 0 | -0.271 (active) | -0.041 | 0.09 | -0.32 (active) | -0.031 | -0.071 | 0.003 | 0.043 | 0
C15orf41 (UniProt Q9Y2V0) | 0.009 | 0.042 | -0.042 | 0.011 | -0.137 | -0.008 | 0.081 | -0.017 | 0.01 | 0.079
